# Active and inactive are the calls of the source. How the source made its calls: active means hit-call score of the fitted dose curve at least 0.9, where 1 is the maximum; inactive means score below 0.9.
# What was measured:
# [1] = ATG_CRE_CIS: Attagene CIS-FACTORIAL HepG2 Assay for human cAMP Responsive Element (CRE) binding protein 3 (AID 2282926); conditions: HepG2 CRE cis-reporter, Attagene multiplexed mRNA; actives raise or lower the signal
# Procedure, shortened: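 Transfected HepG2 were treated for 24 hours, then RNA was extracted and reporter cDNA amplified with sequence-specific primers. Labelled fragments were separated by capillary electrophoresis, and the CRE signal was fitted bidirectionally with DMSO as baseline.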
# [2] = molecular target: CCAAT/enhancer-binding protein beta (Homo sapiens) (UniProt P17676); experiment: ATG_C_EBP_CIS: Attagene CIS-FACTORIAL HepG2 Assay for human CCAAT/Enhancer Binding Protein (C/EBP) beta (AID 2282927); conditions: HepG2 Attagene cis-factorial transcription factor reporter; actives raise or lower the signal
# Chain of CCAAT/enhancer-binding protein beta (Homo sapiens) (P17676 whole entry, looked up): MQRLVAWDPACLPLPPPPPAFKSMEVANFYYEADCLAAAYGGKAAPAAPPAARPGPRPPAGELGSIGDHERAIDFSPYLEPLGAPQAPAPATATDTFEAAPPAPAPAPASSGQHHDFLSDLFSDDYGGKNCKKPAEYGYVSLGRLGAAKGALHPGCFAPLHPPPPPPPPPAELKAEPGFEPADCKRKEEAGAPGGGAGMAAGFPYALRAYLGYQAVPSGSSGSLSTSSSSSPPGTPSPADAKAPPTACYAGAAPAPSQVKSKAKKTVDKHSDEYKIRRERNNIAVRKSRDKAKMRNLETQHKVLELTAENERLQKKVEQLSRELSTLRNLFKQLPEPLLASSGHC
# Procedure, shortened: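 Endogenous transcription factor activity in human liver HepG2 cells is inferred from induction of a CEBPB-linked reporter mRNA. Exposure lasts 24 h; activity is fitted in both directions relative to DMSO.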
# [3] = ATG_CMV_CIS: Attagene CIS-FACTORIAL HepG2 Assay for human CMV (Internal Marker) (AID 2282928); conditions: HepG2 CMV promoter reporter, transcription factor profiling; actives raise or lower the signal;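 further: endpoint acts as a background internal control marker rather than a target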
# Procedure, shortened: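 Cell system: HepG2, transiently transfected multiple reporter units under cis promoters. Exposure: 24 h. Detection: RT-PCR, FAM labeling, HpaI digestion, capillary electrophoresis. Analysis: bidirectional, DMSO baseline.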
# [4] = ATG_DR4_LXR_CIS: Attagene CIS-FACTORIAL HepG2 Assay for human Liver X Receptor (LXR), DR4 submotif (AID 2282929); conditions: HepG2 Attagene DR4 cis-reporter, mRNA transcription; actives raise or lower the signal
# Procedure, shortened: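 Readout: reporter transcript fluorescence after RT-PCR and capillary electrophoresis, fitted bidirectionally against DMSO controls. Human HepG2 liver cells carried transiently transfected multiplexed reporter constructs; endogenous transcription factor activity measured 24 h post-dosing.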
# [5] = molecular target: Aryl hydrocarbon receptor (Homo sapiens) (UniProt P35869); experiment: ATG_Ahr_CIS: Attagene CIS-FACTORIAL HepG2 Assay for human Aryl Hydrocarbon Receptor (Ahr) (AID 2282930); conditions: HepG2 AhR cis-factorial reporter transcription; actives raise or lower the signal
# Chain of Aryl hydrocarbon receptor (Homo sapiens) (P35869 whole entry, looked up): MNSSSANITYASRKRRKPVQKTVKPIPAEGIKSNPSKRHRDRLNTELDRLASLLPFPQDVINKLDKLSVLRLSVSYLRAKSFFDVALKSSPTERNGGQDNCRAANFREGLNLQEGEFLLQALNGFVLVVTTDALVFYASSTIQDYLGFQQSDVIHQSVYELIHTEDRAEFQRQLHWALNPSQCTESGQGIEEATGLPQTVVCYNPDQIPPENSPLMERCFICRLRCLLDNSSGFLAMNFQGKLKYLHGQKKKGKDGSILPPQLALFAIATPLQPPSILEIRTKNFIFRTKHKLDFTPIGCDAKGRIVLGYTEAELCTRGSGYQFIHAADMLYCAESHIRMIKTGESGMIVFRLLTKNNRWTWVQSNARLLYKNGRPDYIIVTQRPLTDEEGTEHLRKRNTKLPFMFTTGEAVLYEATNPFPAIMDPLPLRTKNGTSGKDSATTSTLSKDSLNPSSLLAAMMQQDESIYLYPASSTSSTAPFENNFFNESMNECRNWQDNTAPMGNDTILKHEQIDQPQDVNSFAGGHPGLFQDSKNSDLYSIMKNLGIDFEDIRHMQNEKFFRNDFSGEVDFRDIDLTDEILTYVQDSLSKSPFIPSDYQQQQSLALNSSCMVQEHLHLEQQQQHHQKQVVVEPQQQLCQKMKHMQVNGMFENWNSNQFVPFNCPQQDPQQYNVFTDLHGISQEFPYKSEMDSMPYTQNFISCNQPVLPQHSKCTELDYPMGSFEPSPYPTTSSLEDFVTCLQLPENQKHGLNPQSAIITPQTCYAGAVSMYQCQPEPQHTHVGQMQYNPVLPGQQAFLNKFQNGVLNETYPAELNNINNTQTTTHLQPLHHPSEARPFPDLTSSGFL
# Procedure, shortened: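 Transient MRTU transfection of HepG2 → 24 h compound exposure → total RNA, oligo(dT) RT → PCR, 6-FAM extension, HpaI cut → CE fluorescence. DMSO = baseline; bidirectional curve fit.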
# [6] = ATG_AP_1_CIS: Attagene CIS-FACTORIAL HepG2 Assay for human Activator Protein 1 (AP-1) (AID 2282931); conditions: HepG2 Attagene cis-factorial AP-1 reporter mRNA; actives raise or lower the signal
# Procedure, shortened: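 Reporter transcripts were measured 24 h after dosing by RT-PCR and capillary electrophoresis of fluorescent fragments. Cells: HepG2 carrying transfected cis-regulated reporter constructs reading endogenous factor activity. Gain or loss fitted against DMSO.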
# [7] = ATG_AP_2_CIS: Attagene CIS-FACTORIAL HepG2 Assay for human Activator Protein 2 (AP-2) (AID 2282932); conditions: HepG2 AP-2 cis-reporter, Attagene transcription factor profiling; actives raise or lower the signal
# Procedure, shortened: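 HepG2, transient MRTU transfection, cis-regulated reporters; 24 h compound exposure; RNA isolated, RT-PCR, 6-FAM labelling, HpaI digest, CE fluorescence. DMSO = negative control/baseline, bidirectional fit.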
# [8] = ATG_BRE_CIS: Attagene CIS-FACTORIAL HepG2 Assay for human Bone Morphogenetic Protein (BMP) Response Element (BRE) (AID 2282933); conditions: HepG2 BMP response element reporter, Attagene transcription factor profiling; actives raise or lower the signal
# Procedure, shortened: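 A HepG2 multiplex reporter system measured inducible reporter mRNA 24 h post-dosing. Detection: RT-PCR, 6-FAM primer extension, HpaI digestion, capillary electrophoresis. Activity fitted bidirectionally relative to DMSO.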
# [9] = molecular target: Retinoic acid receptor alpha (Homo sapiens) (UniProt P10276); experiment: ATG_DR5_RAR_CIS: Attagene CIS-FACTORIAL HepG2 Assay for human Retinoic Acid Receptor Alpha (RARE), DR5 submotif (AID 2282934); conditions: HepG2 Attagene cis-factorial RARE DR5 reporter, mRNA; actives raise or lower the signal;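 on AC50: reporter responds to endogenous RAR alpha beta and gamma in HepG2 not RARA alone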
# Chain of Retinoic acid receptor alpha (Homo sapiens) (P10276 whole entry, looked up): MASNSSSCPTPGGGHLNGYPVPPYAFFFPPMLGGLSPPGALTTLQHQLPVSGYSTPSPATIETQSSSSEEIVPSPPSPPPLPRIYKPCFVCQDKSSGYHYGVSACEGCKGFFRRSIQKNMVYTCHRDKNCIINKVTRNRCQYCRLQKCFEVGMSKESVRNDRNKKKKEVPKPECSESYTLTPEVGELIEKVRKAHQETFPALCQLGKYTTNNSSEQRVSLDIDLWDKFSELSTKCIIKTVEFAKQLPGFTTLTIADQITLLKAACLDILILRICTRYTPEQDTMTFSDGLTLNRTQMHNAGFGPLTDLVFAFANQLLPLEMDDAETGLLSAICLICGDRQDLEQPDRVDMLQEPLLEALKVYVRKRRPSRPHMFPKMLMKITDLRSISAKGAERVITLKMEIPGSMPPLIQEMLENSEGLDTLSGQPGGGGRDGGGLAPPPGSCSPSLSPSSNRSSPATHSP
# Procedure, shortened: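 Transient MRTU transfection of HepG2; 24 h compound treatment; TriZol RNA, oligo(dT) RT, PCR, FAM labelling, capillary electrophoresis. Bidirectional fit vs DMSO. Endogenous TF activity at DR5 RARE.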
# [10] = molecular target: Transcription factor E2F1 (Homo sapiens) (UniProt Q01094); experiment: ATG_E2F_CIS: Attagene CIS-FACTORIAL HepG2 Assay for human E2F Transcription Factor 1 (AID 2282935); conditions: HepG2 Attagene cis-reporter, E2F reporter RNA transcripts; actives raise or lower the signal
# Chain of Transcription factor E2F1 (Homo sapiens) (Q01094 whole entry, looked up): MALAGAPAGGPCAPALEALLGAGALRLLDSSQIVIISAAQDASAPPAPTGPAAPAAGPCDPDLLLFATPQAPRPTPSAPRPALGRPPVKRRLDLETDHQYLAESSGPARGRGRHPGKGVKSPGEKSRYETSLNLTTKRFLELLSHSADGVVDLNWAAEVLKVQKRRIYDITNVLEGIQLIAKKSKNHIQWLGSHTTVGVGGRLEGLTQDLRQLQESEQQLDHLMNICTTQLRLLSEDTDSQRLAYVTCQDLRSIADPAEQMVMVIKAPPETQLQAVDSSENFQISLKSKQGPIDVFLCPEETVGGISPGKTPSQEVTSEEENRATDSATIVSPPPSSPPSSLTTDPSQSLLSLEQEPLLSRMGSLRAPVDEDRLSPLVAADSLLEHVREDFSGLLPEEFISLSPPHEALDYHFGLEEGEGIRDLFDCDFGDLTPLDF
# Procedure, shortened: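 Cis-element reporter mRNA induction in transiently transfected HepG2, 24 h exposure. Activity fitted in both directions relative to DMSO negative control.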
# [11] = ATG_E_Box_CIS: Attagene CIS-FACTORIAL HepG2 Assay for human Enhancer Box (E-box) (AID 2282936); conditions: HepG2 E-box cis-reporter transcription, actives raise or lower the signal
# Procedure, shortened: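 Cells: HepG2 (human liver), transient MRTU transfection. Exposure 24 h. RNA → oligo(dT) RT → PCR → 6-FAM label → HpaI → CE. Activity fitted both directions relative to DMSO.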
# [12] = ATG_M_61_CIS: Attagene CIS-FACTORIAL HepG2 Assay for M61 Transcription Factor (Internal Marker) (AID 2282937); conditions: HepG2 Attagene CIS-FACTORIAL M61 internal marker reporter; actives raise or lower the signal
# Procedure, shortened: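 Readout: fluorescent reporter mRNA fragments resolved by capillary electrophoresis after RT-PCR. Transiently transfected human HepG2 cells carried MRTU constructs reporting endogenous TF activity; 24 h chemical exposure; gain or loss of signal fitted relative to DMSO.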
# [13] = ATG_EGR_CIS: Attagene CIS-FACTORIAL HepG2 Assay for human Early Growth Response 1 (EGR1) (AID 2282938); conditions: HepG2 Attagene CIS-FACTORIAL EGR reporter mRNA; actives raise or lower the signal
# Procedure, shortened: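 Read-out: fluorescent reporter-mRNA fragments resolved by capillary electrophoresis after RT-PCR, 24 h post-dose in transiently transfected HepG2. Endogenous transcription-factor activity reported via cis-element-regulated reporter units; gain or loss fitted relative to DMSO.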
# [14] = ATG_M_19_CIS: Attagene CIS-FACTORIAL HepG2 Assay for M19 Transcription Factor (Internal Marker) (AID 2282939); conditions: HepG2 Attagene CIS-FACTORIAL M19 internal marker reporter; actives raise or lower the signal
# Procedure, shortened: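 Chemical-treated HepG2 (24 h) with MRTU constructs; reporter transcripts detected by fluorescent RT-PCR fragment analysis on capillary electrophoresis. Internal background marker, DMSO as baseline.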
# [15] = ATG_Ets_CIS: Attagene CIS-FACTORIAL HepG2 Assay for human Erythroblast Transformation Specific (ETS) (AID 2282941); conditions: HepG2 ETS cis-reporter transcription, actives raise or lower the signal
# Procedure, shortened: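 After transient cis-reporter transfection, HepG2 cells receive test chemical for 24 h. Reporter mRNA levels, measured by RT-PCR and capillary electrophoresis fluorescence, are analysed bidirectionally relative to the DMSO baseline.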
# [16] = molecular target: Hepatocyte nuclear factor 3-beta (Homo sapiens) (UniProt Q9Y261); experiment: ATG_FoxA2_CIS: Attagene CIS-FACTORIAL HepG2 Assay for human Forkhead box A2 (FOXA2) (AID 2282942); conditions: HepG2 cis-reporter transcription factor activity, 24 h; actives raise or lower the signal
# Chain of Hepatocyte nuclear factor 3-beta (Homo sapiens) (Q9Y261 whole entry, looked up): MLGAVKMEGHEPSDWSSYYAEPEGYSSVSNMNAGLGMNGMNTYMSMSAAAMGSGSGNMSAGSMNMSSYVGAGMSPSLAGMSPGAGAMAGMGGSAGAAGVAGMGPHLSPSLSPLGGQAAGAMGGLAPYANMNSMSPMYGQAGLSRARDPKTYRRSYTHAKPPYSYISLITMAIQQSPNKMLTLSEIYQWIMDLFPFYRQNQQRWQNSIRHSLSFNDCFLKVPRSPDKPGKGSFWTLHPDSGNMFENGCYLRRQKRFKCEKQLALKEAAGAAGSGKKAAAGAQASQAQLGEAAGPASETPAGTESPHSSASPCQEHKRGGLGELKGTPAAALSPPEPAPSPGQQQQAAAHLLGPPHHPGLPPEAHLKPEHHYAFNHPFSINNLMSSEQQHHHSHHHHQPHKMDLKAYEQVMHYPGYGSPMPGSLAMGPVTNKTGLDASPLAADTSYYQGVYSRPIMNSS
# Procedure, shortened: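 Readout: fluorescent reporter transcripts resolved by capillary electrophoresis after RT-PCR. Transiently transfected HepG2, 24 h compound exposure, endogenous TF activity at cis promoter elements. Gain or loss of signal fitted relative to DMSO.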
# [17] = ATG_FoxO_CIS: Attagene CIS-FACTORIAL HepG2 Assay for human Forkhead box O (FoxO) (AID 2282943); conditions: HepG2 Attagene cis-reporter, FoxO element, mRNA; actives raise or lower the signal
# Procedure, shortened: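 HepG2, transient MRTU transfection (cis element, endogenous TFs). Dose 24 h. TriZol RNA → oligo(dT) RT → PCR → 6-FAM primer extension → HpaI cut → CE. Gain/loss vs DMSO.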
# [18] = ATG_GATA_CIS: Attagene CIS-FACTORIAL HepG2 Assay for human GATA Binding Protein (AID 2282944); conditions: HepG2 GATA cis-element reporter, Attagene multiplex mRNA; actives raise or lower the signal
# Procedure, shortened: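 Transfected cis-reporter HepG2 cells were treated with chemicals for 24 hours. Total RNA was then converted to cDNA, amplified with reporter-specific primers and analysed by fluorescent capillary electrophoresis, using DMSO-treated wells as baseline.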
# [19] = ATG_GLI_CIS: Attagene CIS-FACTORIAL HepG2 Assay for human Zinc Finger Protein GLI1 (AID 2282945); conditions: HepG2, Attagene cis-factorial reporter mRNA, GLI element; actives raise or lower the signal
# Procedure, shortened: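 Bidirectional curve fits relative to DMSO, using reporter mRNA levels from RT-PCR plus capillary electrophoresis. Cells were HepG2 transiently carrying cis-regulated reporter constructs, harvested 24 h after dosing.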
# [20] = ATG_ERE_CIS: Attagene CIS-FACTORIAL HepG2 Assay for Estrogen Response Element (ERE) (AID 2282940); conditions: HepG2 ERE cis-reporter, Attagene RNA transcript; actives raise or lower the signal
# Procedure, shortened: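 Human liver cells (HepG2) bearing transiently transfected, promoter-regulated reporter units were exposed 24 h. Reporter mRNA induction was detected by capillary electrophoresis of labelled RT-PCR products and fitted bidirectionally to DMSO.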
compound,measurement,setting,value
CCOP(=O)(NC(C)C)Oc1ccc(SC)c(C)c1 (centres undefined),outcome,[1],inactive
same,outcome,[2],inactive
same,outcome,[3],inactive
same,outcome,[4],inactive
same,outcome,[5],inactive
same,outcome,[6],inactive
same,outcome,[7],inactive
same,outcome,[8],inactive
same,AC50,[9],14.2 µM (active)
same,outcome,[10],inactive
same,outcome,[11],inactive
same,outcome,[12],inactive
same,outcome,[13],inactive
same,outcome,[14],inactive
same,outcome,[15],inactive
same,outcome,[16],inactive
same,outcome,[17],inactive
same,outcome,[18],inactive
same,outcome,[19],inactive
C=C(C)[C@H]1Cc2c(ccc3c2O[C@@H]2COc4cc(OC)c(OC)cc4[C@@H]2C3=O)O1,AC50,[1],0.0337 µM (active)
same,AC50,[2],0.0249 µM (active)
same,AC50,[3],0.0033 µM (active)
same,outcome,[4],inactive
same,outcome,[5],inactive
same,AC50,[6],0.0044 µM (active)
same,outcome,[7],inactive
same,AC50,[8],0.0104 µM (active)
same,AC50,[9],0.0229 µM (active)
same,outcome,[11],inactive
same,outcome,[12],inactive
same,outcome,[13],inactive
same,outcome,[14],inactive
same,outcome,[15],inactive
same,outcome,[16],inactive
same,outcome,[17],inactive
same,AC50,[18],1.21 µM (active)
same,outcome,[19],inactive
CCC(=O)Nc1ccc(Cl)c(Cl)c1,outcome,[1],inactive
same,outcome,[2],inactive
same,AC50,[3],22.9 µM (active)
same,outcome,[4],inactive
same,outcome,[5],inactive
same,outcome,[6],inactive
same,outcome,[7],inactive
same,outcome,[8],inactive
same,outcome,[9],inactive
same,outcome,[10],inactive
same,outcome,[11],inactive
same,outcome,[12],inactive
same,outcome,[13],inactive
same,outcome,[14],inactive
same,outcome,[15],inactive
same,outcome,[16],inactive
same,outcome,[17],inactive
same,outcome,[18],inactive
same,outcome,[19],inactive
CNC(=O)Oc1cccc2c1OC(C)(C)O2,AC50,[1],50 µM (active)
same,AC50,[2],19.3 µM (active)
same,AC50,[3],35.9 µM (active)
same,outcome,[4],inactive
same,outcome,[5],inactive
same,AC50,[6],61 µM (active)
same,outcome,[7],inactive
same,AC50,[8],42 µM (active)
same,outcome,[11],inactive
same,outcome,[12],inactive
same,outcome,[13],inactive
same,outcome,[14],inactive
same,AC50,[20],29.5 µM (active)
same,AC50,[15],75.9 µM (active)
same,outcome,[16],inactive
same,outcome,[17],inactive
same,outcome,[18],inactive
same,outcome,[19],inactive
CSc1nc(NC(C)C)nc(NC(C)C)n1,outcome,[1],inactive
same,outcome,[2],inactive
same,outcome,[3],inactive
same,outcome,[4],inactive
same,outcome,[5],inactive
same,outcome,[6],inactive
same,outcome,[7],inactive
same,outcome,[8],inactive
same,AC50,[9],21.9 µM (active)
same,outcome,[11],inactive
same,outcome,[12],inactive
same,outcome,[13],inactive
same,outcome,[14],inactive
same,outcome,[20],inactive
same,outcome,[15],inactive
same,outcome,[16],inactive
same,outcome,[17],inactive
same,outcome,[18],inactive
same,outcome,[19],inactive
CSC1=N[C@@](C)(c2ccccc2)C(=O)N1Nc1ccccc1,AC50,[1],4.24 µM (active)
same,AC50,[2],6.21 µM (active)
same,outcome,[3],inactive
same,outcome,[4],inactive
same,AC50,[5],50 µM (active)
same,AC50,[6],3.2 µM (active)
same,outcome,[7],inactive
same,AC50,[8],5.2 µM (active)
same,outcome,[11],inactive
same,outcome,[12],inactive
same,AC50,[13],19.9 µM (active)
same,outcome,[14],inactive
same,outcome,[15],inactive
same,outcome,[16],inactive
same,outcome,[17],inactive
same,outcome,[18],inactive
same,outcome,[19],inactive
CCCCOC(=O)[C@@H](C)Oc1ccc(Oc2ccc(C#N)cc2F)cc1,outcome,[1],inactive
same,outcome,[2],inactive
same,outcome,[3],inactive
same,outcome,[4],inactive
same,outcome,[5],inactive
same,outcome,[6],inactive
same,outcome,[7],inactive
same,outcome,[8],inactive
same,outcome,[10],inactive
same,outcome,[11],inactive
same,outcome,[12],inactive
same,outcome,[13],inactive
same,outcome,[14],inactive
same,outcome,[20],inactive
same,outcome,[15],inactive
same,outcome,[16],inactive
same,outcome,[17],inactive
same,outcome,[18],inactive
same,outcome,[19],inactive
